Measured values taken from PubChem BioAssay (Tox21).
Records with an inconclusive call do not appear. Where a call stands in place of a potency, no number is given. Calls of active or inactive are those of the source. The call rests on the fitted dose curve.

Target: Thyrotropin receptor (Homo sapiens) (UniProt P16473)
Experiment: qHTS assay to identify small molecule antagonists of the thyroid stimulating hormone receptor (TSHR) signaling pathway (AID 1259385); further: nearly all actives have a fitted effect of over 20% in size
Details: TSHR-HEK293 cAMP HTRF, TSH-stimulated antagonist mode; series mostly up to 92.4 µM
Summary of the method: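 Antagonist mode: compound-treated TSHR-expressing HEK293 cells were stimulated with 1.5 ng/mL TSH (final) in presence of Ro20-1724 for 30 min at RT. HTRF cAMP detection after 1 h; each compound tested at 15 concentrations, triplicate.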
Potency means the concentration at half of the fitted maximal effect.

Thyrotropin receptor (Homo sapiens), sequence (P16473 whole entry, looked up): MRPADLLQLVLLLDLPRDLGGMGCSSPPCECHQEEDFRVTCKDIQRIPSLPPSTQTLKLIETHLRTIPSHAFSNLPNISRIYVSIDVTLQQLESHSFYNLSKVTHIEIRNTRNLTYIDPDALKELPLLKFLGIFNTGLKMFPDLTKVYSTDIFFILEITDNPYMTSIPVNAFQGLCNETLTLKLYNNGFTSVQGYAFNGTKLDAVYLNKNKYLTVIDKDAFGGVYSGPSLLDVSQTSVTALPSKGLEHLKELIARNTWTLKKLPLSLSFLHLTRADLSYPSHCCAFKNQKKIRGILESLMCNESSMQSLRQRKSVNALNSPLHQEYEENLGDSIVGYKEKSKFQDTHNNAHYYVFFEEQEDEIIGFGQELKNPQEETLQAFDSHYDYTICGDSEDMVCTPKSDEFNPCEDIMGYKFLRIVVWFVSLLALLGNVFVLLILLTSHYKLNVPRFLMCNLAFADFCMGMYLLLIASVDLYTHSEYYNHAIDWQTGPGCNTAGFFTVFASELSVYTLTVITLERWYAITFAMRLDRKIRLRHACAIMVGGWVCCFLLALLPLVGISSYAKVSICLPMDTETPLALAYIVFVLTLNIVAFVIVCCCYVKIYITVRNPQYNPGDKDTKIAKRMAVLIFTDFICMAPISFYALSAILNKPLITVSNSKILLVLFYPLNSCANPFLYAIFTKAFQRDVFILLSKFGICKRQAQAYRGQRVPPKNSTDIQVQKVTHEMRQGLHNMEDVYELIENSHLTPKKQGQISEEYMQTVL

SMILES	Potency
C(=C\c1ccccc1)/c1ccccc1	inactive
CC(CCC(=O)O)C(=O)O (stereo not given)	inactive
O=C(CCCN1CC=C(n2c(=O)[nH]c3ccccc32)CC1)c1ccc(F)cc1	inactive
CCOC(C)=O	inactive
CCCCC(CC)CN (stereo not given)	inactive
O=C(Nc1cccc2c(=O)cc(-c3nn[nH]n3)oc12)c1ccc(OCCCCc2ccccc2)cc1	inactive
CCCCCCCCN	inactive
CC(O)c1ccccc1 (stereo not given)	inactive
O=C(Cn1ccnc1[N+](=O)[O-])NCCO	inactive
Cc1ccccc1S	inactive
O=C1c2ccccc2C(=O)C1c1nc2ccccc2c(Br)c1O	inactive
COC(=O)CS	inactive
CC1(C)O[C@@H]2C[C@H]3[C@@H]4C[C@H](F)C5=CC(=O)C=C[C@]5(C)[C@H]4[C@@H](O)C[C@]3(C)[C@]2(C(=O)CO)O1	inactive
CCC1NC(=O)c2cc(S(N)(=O)=O)c(Cl)cc2N1 (stereo not given)	inactive
CCCCCCCCCCC(=O)O	inactive
CCC(C)(C)OC	inactive
C1COC1	inactive
O=C1CCCCCCCCCCOCCCCO1	inactive
COc1ccccc1N1CCN(CCCCNC(=O)c2ccc(-c3ccc(C(C)=O)cc3)cc2)CC1	18.8 µM (active)
C=C/C(C)=C/C/C=C(\C)CCC=C(C)C	inactive

SMILES	Potency
O=C1c2ccccc2C(=O)c2c(O)c(O)cc(O)c21	inactive
O=C(O)C[C@H](NC(=O)OCc1ccccc1)C(=O)O	inactive
CC(=O)Oc1ccc([N+](=O)[O-])cc1CCl	inactive
CCCCCC#CC(=O)OC	inactive
CC(C)C(O)(c1ccc(OC(F)(F)F)cc1)c1cncnc1 (stereo not given)	inactive
O=c1[nH]ncc2ccccc12	inactive
C=Cc1ccc(S(=O)(=O)O)cc1	17.2 µM (active)
Cc1cc(C)c(N)cc1C	inactive
CC1CC(OC(=O)C(O)c2ccccc2)CC(C)(C)N1C (stereo not given)	inactive
CC(C)=CCC1C(=O)N(c2ccccc2)N(c2ccccc2)C1=O	inactive
CCOC(=O)OC(C)OC(=O)[C@@H]1N2C(=O)[C@@H](NC(=O)[C@H](N)c3ccccc3)[C@H]2SC1(C)C (stereo not given in full)	inactive
OCCOCC#CCOCCO	inactive
c1csc(SSc2cccs2)c1	inactive
C=C(C)C(=O)OCCCCCCCCCCCCC	inactive
Cc1cc(C)cc(N)c1	inactive
C[C@@H]1CN(CCCn2c3ccccc3c3ccccc32)C[C@H](C)N1	33.5 µM (active)
NC(=O)c1ccncc1	inactive
CCOC(=O)/C=C/C(=O)OCC	inactive
O=C(O)c1ccc(OCCCOc2ccc(C(=O)O)cc2)cc1	inactive
CC(=O)N/N=C/c1ccc([N+](=O)[O-])o1	inactive
